Results on 23 molecules are retold here after PubChem BioAssay AID651551 (Sanford-Burnham Center for Chemical Genomics, 2012).

The test addresses PEG-3 (UniProt Q6IN02). In words: GAPDH versus PEG-3 reporter suppression – cell-based, luminescence, counter-screen for PEG-3 promoter inhibitor project, SAR follow-up (AID 651551). The settings on record: HeLa PEG-Prom / GAPDH luciferase reporter, 6 or 24 h, run 1, 6 h; at 99 µM (top of the series). (In general: A counterscreen serves to expose hits that act by an unwanted route or on another target.)

In the case of `CCCn1nc(C(=O)Nc2nc3ccccc3s2)c2ccccc2c1=O`, the inhibition % (higher = more inhibition) was determined as 38.9%.

Take `COc1ccccc1Nc1nc(-c2sc(NC(=O)c3ccco3)nc2C)cs1`: the inhibition % (higher = more inhibition) is 12%.

For `CCn1nc(C(=O)Nc2nc(-c3ccccn3)cs2)c2ccccc2c1=O`, the inhibition % (higher = more inhibition) turned out to be 26.9%.

For `Cc1cc(NC(=O)c2cccc(C)c2C)n(-c2nc3ccccc3[nH]2)n1`, the inhibition % (higher = more inhibition) is 20.4%.

As to `O=C(Nc1nc(-c2ccccc2)cs1)c1nn(-c2ccccc2)c(=O)c2ccccc12`, the inhibition % (higher = more inhibition) was -1.45%.

Regarding `COc1ccc(Cl)cc1Nc1nc(-c2sc(NC(=O)c3ccccc3)nc2C)cs1`, the inhibition % (higher = more inhibition) turned out to be 49.3%.

Take `COc1ccc(-n2nc(C(=O)NCC(=O)Nc3ccc(OC)c(OC)c3)c3ccccc3c2=O)cc1`: the inhibition % (higher = more inhibition) turned out to be 23.9%.

In the case of `Cc1cc(NC(=O)c2ccccc2)n(-c2nc3ccccc3n2C)n1`, the inhibition % (higher = more inhibition) worked out at 48.1%.

As for `Cc1nc(NC(=O)c2ccccc2)sc1-c1csc(Nc2ccccc2)n1`, the inhibition % (higher = more inhibition) turned out to be 23.9%.

As for `Cc1cc(NC(=O)c2ccccc2)n(-c2nc3ccccc3[nH]2)n1`, the inhibition % (higher = more inhibition) was 14.9%.

As for `CCCn1nc(C(=O)Nc2nc(-c3ccccn3)cs2)c2ccccc2c1=O`, the inhibition % (higher = more inhibition) was 25.9%.

Take `Cc1cc(NC(=O)c2ccccc2C(F)(F)F)n(-c2nc3ccccc3[nH]2)n1`: the inhibition % (higher = more inhibition) was 92.7%.

With `COc1ccc(-n2nc(C(=O)NCC(=O)Nc3cc(OC)c(OC)c(OC)c3)c3ccccc3c2=O)cc1OC`, the inhibition % (higher = more inhibition) was 6.02%.

As to `Cc1nc(NC(=O)c2ccccc2)sc1-c1csc(Nc2ccccc2Cl)n1`, the inhibition % (higher = more inhibition) is -1.45%.

As to `COc1ccc(-n2nc(C(=O)NCC(=O)Nc3cccc(OC)c3)c3ccccc3c2=O)cc1`, the inhibition % (higher = more inhibition) was -7.42%.

Take `Cc1ccc(Cl)cc1Nc1nc(-c2sc(NC(=O)c3ccco3)nc2C)cs1`: the inhibition % (higher = more inhibition) came out at 57.5%.

Turning to `COCCCNC(=O)c1ccc(Cn2c(=O)c3ccccc3n(Cc3ccccc3C#N)c2=O)cc1`, the inhibition % (higher = more inhibition) came to 43.4%.

`Cc1cc(NC(=O)c2ccccc2C)n(-c2nc3ccccc3[nH]2)n1`: the inhibition % (higher = more inhibition) was found to be 32.8%.

For `CCCn1nc(C(=O)Nc2nc(-c3ccncc3)cs2)c2ccccc2c1=O`, the inhibition % (higher = more inhibition) turned out to be 19.5%.

`CCn1cc(C(=O)NCc2ccco2)c(=O)c2cc(S(=O)(=O)N3CCCC3)ccc21`: the inhibition % (higher = more inhibition) was 19.5%.

`Cc1nc(NC(=O)c2ccccc2)sc1-c1csc(Nc2cccc(Cl)c2C)n1`: the inhibition % (higher = more inhibition) was determined as 37.4%.

Regarding `O=C(Nc1nc2ccccc2s1)c1nn(-c2ccccc2)c(=O)c2ccccc12`, the inhibition % (higher = more inhibition) was -4.43%.

On to `O=C(Nc1nccs1)c1nn(-c2ccccc2)c(=O)c2ccccc12`, for which the inhibition % (higher = more inhibition) was 37.4%.
